Source: PubChem BioAssay (Tox21)
Unmarked numbers belong to inactive results. Inconclusive results are not listed. Entries that show only a call come without a potency. The source made the active and inactive calls. Unless noted, calls follow the shape of the dose curve; as a rule, active = well fitted curve in the direction sought with a large enough effect in the repeat runs; inconclusive = weak or mixed curves; inactive = no such curve, though single readings can be large; an effect the other way counts as inactive or inconclusive.

How the values were obtained:
[1] = qHTS RealTime-Glo MT Cell Viability Assay in HEK293 cells - 0 hour (AID 1224880); also: top concentration of the series differs between compounds; nearly all actives have a fitted effect of over 45% in size
In short: (§1)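 Luminescence readout at each listed time point; HEK293, 600 cells/well, RealTime-Glo MT reagent added with cells; compounds pinned (23 nL in DMSO) after 5 h at 37 C; continuous culture at 37 C.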

[2] = A CellTox Green Cytotoxicity Assay to monitor cytotoxicity in HEK293 cells - 32 hour (AID 1224881); also: nearly all actives have a fitted effect of over 40% in size; also: potency is read from the fitted curve at half-maximal effect
In short: (§2)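 Read-out: fluorescence of a cell-impermeant cyanine dye staining DNA of dead cells, proportional to cytotoxicity. HEK293, 600 cells/well with reagent, compound (23 nL DMSO) added after 5 h; reads at 0, 8, 16, 24, 32, 40 h.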

[3] = A CellTox Green Cytotoxicity Assay to monitor cytotoxicity in HepG2 cells - 0 hour (AID 1224882); also: nearly all actives have a fitted effect of over 35% in size
In short: (§3)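 HepG2, 600 cells/well premixed w/ CellTox Green; 5 h settle, 37 C/5% CO2; pintool cpd add (DMSO); 37 C, 40 h; fluorescence read at 0, 8, 16, 24, 32, 40 h.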

[4] = A CellTox Green Cytotoxicity Assay to monitor cytotoxicity in HepG2 cells - 32 hour (AID 1224883); also: nearly all actives have a fitted effect of over 50% in size; also: potency is read from the fitted curve at half-maximal effect
In short: as §3

[5] = A CellTox Green Cytotoxicity Assay to monitor cytotoxicity in HEK293 cells - 8 hour (AID 1224884); also: nearly all actives have a fitted effect of over 35% in size
In short: as §2

[6] = qHTS RealTime-Glo MT Cell Viability Assay in HepG2 cells - 16 hour (AID 1224885); also: nearly all actives have a fitted effect of over 50% in size; also: potency is read from the fitted curve at half-maximal effect
In short: (§4)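 Cells + NanoLuc/prosubstrate dispensed (600 cells/well) → 5 h at 37 C/5% CO2 → compounds in DMSO transferred → 40 h incubation at 37 C, luminescence read at 0, 8, 16, 24, 32, 40 h.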

[7] = qHTS RealTime-Glo MT Cell Viability Assay in HEK293 cells - 8 hour (AID 1224887); also: nearly all actives have a fitted effect of over 50% in size; also: potency is read from the fitted curve at half-maximal effect
In short: as §1

[8] = A CellTox Green Cytotoxicity Assay to monitor cytotoxicity in HEK293 cells - 16 hour (AID 1224888); also: nearly all actives have a fitted effect of over 35% in size
In short: as §2

[9] = qHTS RealTime-Glo MT Cell Viability Assay in HepG2 cells - 0 hour (AID 1224889); also: nearly all actives have a fitted effect of over 50% in size
In short: as §4

[10] = A CellTox Green Cytotoxicity Assay to monitor cytotoxicity in HepG2 cells - 8 hour (AID 1224890); also: nearly all actives have a fitted effect of over 45% in size
In short: as §3

[11] = qHTS assay to identify small molecule antagonists of the estrogen receptor alpha (ER-alpha) signaling pathway using the BG1 cell line in the presence of 0.1 nM 17-beta-estradiol - cell viability counter screen (AID 1259241); also: nearly all actives have a fitted effect of over 40% in size
In short: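 Live-cell protease activity (CellTiter-Fluor fluorescence, 30 min) was read in the same wells after VM7Luc4E2 cells had been exposed to compounds with 0.1 nM 17beta-estradiol for 22 hr at 37C.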

[12] = qHTS assay to identify small molecule antagonists of the androgen receptor (AR) signaling pathway using the MDA cell line in the presence of 0.5 nM R1881 - cell viability counter screen (AID 1259242); also: nearly all actives have a fitted effect of over 45% in size
In short: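 Live-cell protease fluorescence, CellTiter-Fluor, 30 min at 37C. Cells: MDA-kb2, 3,000/well, preincubated 5 hr. Compounds plus 0.5 nM R1881 final, 16 hr, 37C, 0% CO2.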

[13] = qHTS assay to identify small molecule phospholipidosis (PLD) inducers (AID 1259344; active = well fitted curve in the direction sought with a large enough effect; an effect the other way counts as inactive or inconclusive)
In short: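 Read-out is LipidTOX Red fluorescence (ex 595/em 615) imaged in HepG2 cells after 24 h compound exposure at 37 C, with Hoechst nuclear counterstain (ex 352/em 461) allowing per-cell normalisation.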

[14] = qHTS assay to identify small molecule HDAC inhibitors (AID 1259364); also: potency is read from the fitted curve at half-maximal effect;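 also: wild-type HCT-116 cells with endogenous class I/II HDAC activity; nearly all actives have a fitted effect of over 45% in size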
In short: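 HCT-116 (wild type), 1,500 cells/well, overnight; compound 2 hr 37C 5% CO2; HDAC-Glo I/II reagent 30 min RT; luminescence readout.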

[15] = qHTS assay to identify small molecule HDAC inhibitors - cell viability counter screen (AID 1259365); also: nearly all actives have a fitted effect of over 50% in size; also: potency is read from the fitted curve at half-maximal effect
In short: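 HCT-116 (wild type), 1,500 cells/well, overnight 37C/5% CO2; compound in DMSO 2hr; CellTiter-Glo 30min RT; luminescence read.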

[16] = qHTS assay to identify small molecule agonists of the sonic hedgehog signaling (Shh) pathway - cell viability counter screen (AID 1259366); also: nearly all actives have a fitted effect of over 50% in size; also: potency is read from the fitted curve at half-maximal effect
In short: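 CellTiter-Fluor fluorescence read-out, 1 hr at 37C, added after 23hr compound exposure. Cells: 3T3 Gli1-Luc, an NIH/3T3 clone with stably integrated Gli1-Luc reporter, plated 4hr before compound.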

[17] = qHTS assay to identify small molecule antagonists of the sonic hedgehog signaling (Shh) pathway - cell viability counter screen (AID 1259367); also: nearly all actives have a fitted effect of over 55% in size; also: potency is read from the fitted curve at half-maximal effect
In short: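 Fluorescence read-out (CellTiter-Fluor, 1 hr at 37C) taken after 23 hr compound treatment of 3T3 Gli1-Luc cells stimulated with conditioned medium. Cells were seeded at 2,000 per well and pre-incubated 4 hr.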

[18] = qHTS RealTime-Glo MT Cell Viability Assay in HEK293 cells - 24 hour (AID 1224886); also: nearly all actives have a fitted effect of over 50% in size; also: potency is read from the fitted curve at half-maximal effect
In short: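 Tox21 10K qHTS, HEK293, 600 cells/well, RealTime-Glo reagent co-dispensed with cells; 5 h preincubation, compound by pintool, 37 C, luminescence at 0–40 h.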

[19] = target: Estrogen receptor (Homo sapiens) (UniProt P03372); assay: qHTS assay to identify small molecule antagonists of the estrogen receptor alpha (ER-alpha) signaling pathway using the BG1 cell line in the presence of 0.1 nM 17-beta-estradiol (AID 1259244); also: nearly all actives have a fitted effect of over 50% in size
Estrogen receptor (Homo sapiens), sequence (P03372 whole entry, looked up): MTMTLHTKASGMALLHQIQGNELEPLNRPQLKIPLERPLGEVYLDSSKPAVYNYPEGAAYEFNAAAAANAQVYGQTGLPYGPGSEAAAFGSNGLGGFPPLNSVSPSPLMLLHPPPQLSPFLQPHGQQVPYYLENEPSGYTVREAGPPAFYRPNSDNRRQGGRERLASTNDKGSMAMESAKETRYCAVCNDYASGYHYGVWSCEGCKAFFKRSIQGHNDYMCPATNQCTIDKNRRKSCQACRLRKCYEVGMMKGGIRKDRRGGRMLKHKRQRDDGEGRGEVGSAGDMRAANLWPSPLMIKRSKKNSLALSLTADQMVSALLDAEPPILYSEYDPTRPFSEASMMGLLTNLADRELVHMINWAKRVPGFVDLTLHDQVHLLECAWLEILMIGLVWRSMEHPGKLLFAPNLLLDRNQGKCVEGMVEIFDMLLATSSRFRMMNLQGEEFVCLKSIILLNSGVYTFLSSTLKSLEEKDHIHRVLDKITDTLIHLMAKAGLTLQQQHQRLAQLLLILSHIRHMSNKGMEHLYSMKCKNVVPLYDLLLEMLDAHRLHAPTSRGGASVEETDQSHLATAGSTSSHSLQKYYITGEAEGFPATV
In short: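 Luminescence after ONE-Glo (30 min, room temperature) measured ERE-luciferase activity in VM7Luc4E2 cells treated 22 h with compound and 0.1 nM final 17beta-estradiol as stimulator.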

[20] = target: Androgen receptor (Homo sapiens) (UniProt P10275); assay: qHTS assay to identify small molecule antagonists of the androgen receptor (AR) signaling pathway using the MDA cell line in the presence of 0.5 nM R1881 (AID 1259243)
Androgen receptor (Homo sapiens), sequence (P10275 whole entry, looked up): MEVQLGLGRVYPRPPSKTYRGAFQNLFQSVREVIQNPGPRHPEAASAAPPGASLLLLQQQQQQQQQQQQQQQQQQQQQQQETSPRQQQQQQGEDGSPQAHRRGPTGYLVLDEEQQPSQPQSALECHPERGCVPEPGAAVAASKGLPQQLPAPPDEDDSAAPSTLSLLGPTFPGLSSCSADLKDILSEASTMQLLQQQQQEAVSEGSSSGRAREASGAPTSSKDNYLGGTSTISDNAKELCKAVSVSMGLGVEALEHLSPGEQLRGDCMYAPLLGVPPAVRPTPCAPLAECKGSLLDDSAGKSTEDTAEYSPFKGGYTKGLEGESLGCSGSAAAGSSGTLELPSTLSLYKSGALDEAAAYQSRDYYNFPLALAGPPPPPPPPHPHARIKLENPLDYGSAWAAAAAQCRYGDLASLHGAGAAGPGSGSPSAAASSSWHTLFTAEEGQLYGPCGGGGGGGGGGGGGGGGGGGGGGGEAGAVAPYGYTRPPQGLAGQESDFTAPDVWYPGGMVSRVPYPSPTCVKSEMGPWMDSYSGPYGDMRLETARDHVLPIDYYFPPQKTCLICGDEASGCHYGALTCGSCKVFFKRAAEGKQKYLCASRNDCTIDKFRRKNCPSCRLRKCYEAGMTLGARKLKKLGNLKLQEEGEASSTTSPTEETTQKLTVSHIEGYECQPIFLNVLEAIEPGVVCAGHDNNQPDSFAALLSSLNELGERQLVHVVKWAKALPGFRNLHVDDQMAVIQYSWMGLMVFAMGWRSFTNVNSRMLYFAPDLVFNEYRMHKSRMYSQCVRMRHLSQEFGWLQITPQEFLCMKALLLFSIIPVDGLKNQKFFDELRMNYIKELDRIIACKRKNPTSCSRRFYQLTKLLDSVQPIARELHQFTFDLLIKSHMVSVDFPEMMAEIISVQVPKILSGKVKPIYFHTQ
In short: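 MDA-kb2, MMTV-luc (AR/GR elements); 3,000 cells/well; cpd + 0.5 nM R1881 final; 16 hr 37C, 0% CO2; ONE-Glo 30 min RT; luminescence.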

Which Potency [1] does the source give for `CCC(COC(=O)c1cc(OC)c(OC)c(OC)c1)(c1ccccc1)N(C)C` (centres undefined) here?
The Potency was “inactive”.

What about the Potency [2] of the same compound?
Its Potency is “inactive”.

And the Potency [3]?
The Potency was “inactive”.

And the Potency [4]?
The Potency was “inactive”.

And the Potency [5]?
The Potency was “inactive”.

What about the Potency [6] of the same compound?
Its Potency is “inactive”.

And the Potency [7]?
The Potency was 26.8 µM (active).

What about the Potency [8] of the same compound?
The Potency was “inactive”.

And the Potency [9]?
The Potency was “inactive”.

And the Potency [10]?
The Potency was “inactive”.

What about the Potency [11] of the same compound?
The Potency was “inactive”.

And the Potency [12]?
Its Potency is “inactive”.

And the outcome [13]?
Its outcome is “inactive”.

What about the Potency [14] of the same compound?
The Potency was “inactive”.

And the Potency [15]?
Its Potency is “inactive”.

And the Potency [16]?
The Potency was “inactive”.

And the Potency [17]?
Its Potency is “inactive”.

Which results are given for `CCC(C)(NC(=O)c1cc(Cl)c(C)c(Cl)c1)C(=O)CCl` (centres undefined)?
Potency [1]: inactive; Potency [2]: 43.9 µM (active); Potency [3]: inactive; Potency [4]: 49.3 µM (active); Potency [5]: inactive; Potency [6]: 49.3 µM (active); Potency [18]: 24.7 µM (active); Potency [7]: 27.7 µM (active); Potency [8]: inactive; Potency [9]: inactive; Potency [19]: inactive; Potency [14]: inactive; Potency [15]: inactive; Potency [16]: 43.5 µM (active); Potency [17]: 21.8 µM (active)

For `COP(=S)(OC)Oc1ccc([N+](=O)[O-])cc1Cl`, which Potency [1] is on record?
Its Potency is “inactive”.

What about the Potency [2] of the same compound?
Its Potency is “inactive”.

What about the Potency [3] of the same compound?
Its Potency is “inactive”.

What about the Potency [4] of the same compound?
Its Potency is “inactive”.

What about the Potency [5] of the same compound?
The Potency was “inactive”.

And the Potency [6]?
Its Potency is “inactive”.

And the Potency [18]?
Its Potency is “inactive”.

What about the Potency [8] of the same compound?
Its Potency is “inactive”.

What about the Potency [9] of the same compound?
Its Potency is “inactive”.

What about the Potency [10] of the same compound?
The Potency was “inactive”.

What about the Potency [20] of the same compound?
Its Potency is 6.86 µM (active).

What about the Potency [19] of the same compound?
Its Potency is “inactive”.

What about the Potency [15] of the same compound?
Its Potency is “inactive”.

Which Potency [1] does the source give for `Nc1ccc(N=Nc2ccc(-c3ccc(N=Nc4c(S(=O)(=O)O)cc5cc(S(=O)(=O)O)c(N=Nc6ccccc6)c(O)c5c4N)cc3)cc2)c(N)c1` here?
The Potency was “inactive”.

What about the Potency [2] of the same compound?
Its Potency is “inactive”.

What about the Potency [3] of the same compound?
The Potency was “inactive”.

What about the Potency [4] of the same compound?
The Potency was “inactive”.

What about the Potency [5] of the same compound?
The Potency was “inactive”.

What about the Potency [6] of the same compound?
Its Potency is “inactive”.

And the Potency [18]?
The Potency was “inactive”.

What about the Potency [7] of the same compound?
The Potency was “inactive”.

What about the Potency [8] of the same compound?
The Potency was “inactive”.

What about the Potency [10] of the same compound?
The Potency was “inactive”.

And the Potency [14]?
The Potency was 15.7 µM (active).

What about the Potency [15] of the same compound?
The Potency was 17.6 µM (active).

What about the Potency [16] of the same compound?
The Potency was 17.6 µM (active).

And the Potency [17]?
The Potency was 19.7 µM (active).
